Measured values reported in PubChem BioAssay AID687020 (Broad Institute, 2013).
The campaign covered roughly 1,400 compounds. About 100 (7.1%) were called active. No rule for the calls is given here. Not all results are given here. Entries that show only a call come without a potency. Potency and affinity values are given separately.

assay: viability loss in Vero cells – cell-based, plate reader, cherry-pick samples, cytotoxicity control, dose response (AID 687020); settings: series mostly up to 19.5 µM;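 also: compounds incubated with cells for three days before luminescence read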

Row | SMILES | outcome
1 | O=S(=O)(Nc1nc(SCc2ccc(Cl)cc2)n[nH]1)c1ccc(F)cc1 | inactive
2 | Cc1ccc(C(=O)OCC(=O)Nc2ccccc2C(F)(F)F)cc1S(=O)(=O)N1CCCCC1 | inactive
3 | O=C(NCCc1ccccc1)c1ccccc1NC(=O)C1CCCCC1C(=O)O (stereo unspecified) | inactive
4 | OC[C@@H]1[C@@H](c2ccccc2)C2(CN(Cc3nccs3)C2)N1Cc1cccnc1 | inactive
5 | C[C@@H]1CN([C@@H](C)CO)C(=O)c2cc(C#Cc3cccc(F)c3)cnc2O[C@@H]1CN(C)C(=O)C1CCC1 | inactive
6 | CC(=O)NC(c1cccc(F)c1)c1nc(-c2ccc(N(C)C)cc2)cs1 (stereo unspecified) | inactive
7 | CC(C)CCCN1CCN=C1Nc1ccccc1 | inactive
8 | CC1CCC(CN2C(Nc3ccccc3)=NC[C@@H]2C)CC1 (stereo partly specified) | inactive
9 | Cc1ccc(/C=N/NC(=O)c2ccc(-n3cnnn3)cc2)cc1 | inactive
10 | CS(=O)(=O)N1[C@@H]2CNC[C@H]1C2c1ccc(-c2ccccc2)cc1 (stereo partly specified) | inactive
11 | COc1ccc2c(c1)OC[C@H]1[C@H]2N2C(=O)c3cc(OC)ccc3NC(=O)[C@@]2(C)[C@H]1c1ccccc1 | inactive
12 | CCOC(=O)C1CCN(C(=O)C2CC(=O)N(c3ccc4c(c3)OCCO4)C2)CC1 (stereo unspecified) | inactive
13 | c1ccc(COCCCn2cc(-c3ccccc3)nn2)cc1 | inactive
14 | C[C@@H]1CN([C@H](C)CO)C(=O)c2cc(C#Cc3ccc(F)cc3)cnc2O[C@@H]1CN(C)C | inactive
15 | CCCNC(=O)NC[C@@H]1[C@@H](c2ccc(C3=CCCC3)cc2)[C@@H](CO)N1C(=O)CC | inactive
16 | COc1ccccc1S(=O)(=O)N(C)C[C@H]1Oc2cc(C#CCC(C)C)ccc2S(=O)(=O)N([C@@H](C)CO)C[C@@H]1C | inactive
17 | N#C[C@H]1[C@H](c2ccc(C#CC3CCCCC3)cc2)[C@@H](CO)N1C(=O)Cc1ccccn1 | inactive
18 | CCc1c(C2(O)CCCCC2)[nH]c2c(C(=O)OC)cc(Cl)cc12 | inactive
19 | COc1ccc(NC(=O)CN(C)CCOc2ccc(Cl)cc2)cc1OC | inactive
20 | Cc1ccc(S(=O)(=O)N2CCCCC2)cc1NC(=O)CCOc1ccccc1 | inactive
21 | CCN(CC)S(=O)(=O)c1ccc(N2CCOCC2)c(NC(=O)c2ccccc2)c1 | inactive
22 | O=C(COc1ccc2c(-c3ccccc3)cc(=O)oc2c1)NC1CCS(=O)(=O)C1 (stereo unspecified) | inactive
23 | C[C@H](CO)N1C[C@H](C)[C@H](CN(C)C(=O)Nc2ccc(-c3ccccc3)cc2)OCc2ccccc2-c2c(n(C)c3ccccc23)C1=O | inactive

Row | SMILES | outcome
24 | CCOC(=O)C1=C(CS(=O)(=O)c2ccc(C)cc2)NC(=O)NC1c1cc(OC)c(O)c(OC)c1 (stereo unspecified) | inactive
25 | COc1ccccc1CNC(=O)CCCN1C(=O)NC2(CCCC2)C1=O | inactive
26 | COc1ccccc1Cn1c(=S)[nH]c2cc(C(=O)N3CC(C)CC(C)C3)ccc2c1=O (stereo unspecified) | inactive
27 | CCc1ccc(NC(=O)COc2ccc3c(c2)OCO3)cc1 | inactive
28 | CC1CCc2sc(C(=O)NN=C3CCCC3)cc2C1 (stereo unspecified) | inactive
29 | COc1ccc(S(=O)(=O)N2CCC(C(=O)N[C@H](C(=O)NCc3ccccc3)C(C)C)CC2)cc1 | inactive
30 | CC(C)c1ccc(NC(=O)[C@H](NC(=O)[C@@H]2Cc3ccccc3CN2)c2ccccc2)cc1 | inactive
31 | COc1ccc(NC(=O)Nc2cccc3c2O[C@H](CN(C)C(=O)NC2CCCCC2)[C@H](C)CN([C@@H](C)CO)C3=O)cc1 | inactive
32 | CCCNC(=O)N1[C@H](CO)[C@H](c2ccccc2)[C@@H]1CNC(=O)c1ccc(F)cc1 | inactive
33 | COc1ccc(S(=O)(=O)N2CCCCCC2)cc1NC(=O)Cc1cccc(C(F)(F)F)c1 | inactive
34 | O=C(C1CC1)N1[C@@H](CO)[C@@H]2c3ccccc3NC[C@@H]21 | inactive
35 | C[C@H](NC(=O)[C@H]1N[C@H]2c3ccc(-c4cccnc4)c(=O)n3C[C@H]2[C@@H]1CO)c1ccccc1 | inactive
36 | O=C(NCc1ccccc1F)[C@H]1N[C@H]2c3ccc(-c4ccccc4F)c(=O)n3C[C@H]2[C@@H]1CO | inactive
37 | NC(=O)c1ccccc1NC(=O)COC(=O)C1(c2ccccc2)CC1 | inactive
38 | CSCCC(NC(=O)COc1ccccc1)C(=O)OCCOc1ccc(C)cc1 (stereo unspecified) | inactive
39 | Cc1cccc(OCC(=O)Nc2ccc(N3CCN(C(=O)c4ccccc4)CC3)cc2)c1C | inactive
40 | COc1cc(OC)cc(C(=O)Nc2ccc(N3CCN(C(=O)c4cccs4)CC3)cc2)c1 | inactive
41 | C/C(CC(=O)Nc1ccc(Cl)c(Cl)c1)=N\NC(=O)Cc1ccccc1 | inactive
42 | COc1ccc(S(=O)(=O)Nc2cccc3c2O[C@@H](CN(C)S(C)(=O)=O)[C@@H](C)CN([C@@H](C)CO)C3=O)cc1 | inactive
43 | CCC(C)c1ccc(NC(=O)NCCN2CCCCC2)cc1 (stereo unspecified) | inactive
44 | OC(CSc1nnnn1-c1ccccc1)Cn1c2ccccc2c2ccccc21 (stereo unspecified) | inactive
45 | C[C@@H]1CCCCO[C@H](CN(C)S(=O)(=O)c2ccccc2)[C@@H](C)CN([C@@H](C)CO)C(=O)c2cc(NC(=O)c3ccncc3)ccc2O1 | inactive
46 | CCC(N=c1cc(-c2ccc(OC)c(OC)c2)oc2ccc(C)cc12)C(=O)O (stereo unspecified) | inactive

Row | SMILES | outcome
47 | CN(C)S(=O)(=O)N1CCC(Oc2ccc(C(=O)N3CCCCCCC3)cc2)CC1 | inactive
48 | O=C(NCC1CC1)c1onc(CSc2ccc(F)c(F)c2)c1C(=O)NCC1CC1 | inactive
49 | O=C(O)CCCCCCCCc1cn(CCc2c[nH]c3ccccc23)nn1 | inactive
50 | COc1ccc(S(=O)(=O)N2CCN(CC(=O)NC3CC3)CC2)cc1 | inactive
51 | COc1ccc(CC(=O)NC2CCCCCC2)c(OC)c1 | inactive
52 | CC12CCC(=O)N1C(C(=O)Nc1nc(-c3ccccc3)cs1)CS2 (stereo unspecified) | inactive
53 | C[C@@H]1CCCCO[C@H](CN(C)S(C)(=O)=O)[C@@H](C)CN([C@H](C)CO)C(=O)c2cc(NC(=O)CCC(F)(F)F)ccc2O1 | inactive
54 | O=C(Cn1cnc2c(NCc3ccccc3)ncnc21)NCC1CCCO1 (stereo unspecified) | inactive
55 | CCCN1Cc2cccc(C(=O)Nc3ccc4c(c3)OCCO4)c2C1=O | inactive
56 | Cn1cc([C@]2(O)C(=O)Nc3ccccc32)c2ccccc21 | inactive
57 | CN1c2ccc(Br)cc2[C@@H]2[C@@H](CCN2S(=O)(=O)c2ccccc2)[C@H]1CO | inactive
58 | Cc1ccccc1NS(=O)(=O)c1ccc(S(=O)(=O)N2CCCC2)cc1 | inactive
59 | CCN(CC(=O)Nc1c(F)cccc1F)C(=O)C1CCN(S(=O)(=O)c2ccc(F)cc2)CC1 | inactive
60 | C/C=C/c1ccc([C@H]2[C@@H](CO)N(C(=O)C3CCC3)[C@@H]2CNC(=O)NC(C)C)cc1 | inactive
61 | CC(O)(c1cccc(F)c1)c1nc(/C=C/c2ccccc2)cs1 (stereo unspecified) | inactive
62 | COc1ccc(-c2csc(C(O)c3cccc(OC)c3)n2)cc1 (stereo unspecified) | inactive
63 | CC(OC(=O)c1ccc(O)cc1)C(=O)Nc1nc(-c2ccccc2)cs1 (stereo unspecified) | inactive
64 | N#Cc1cccc(-c2ccc(C3[C@@H]4CN(C(=O)c5cccnc5)C[C@H]3N4)cc2)c1 (stereo partly specified) | inactive
65 | C[C@H](CO)N1C[C@H](C)[C@H](CN(C)C(=O)NC2CCCCC2)Oc2ccc(NC(=O)Cn3cnnn3)cc2C1=O | inactive
66 | O=C(C1CCCCC1)N1C[C@H](O)[C@@H](n2cc(C3CC3)nn2)C[C@@H]1c1ccccc1 | inactive
67 | CCCCCC(=O)N1C[C@@H](O)[C@H](n2cc(COC(=O)c3ccccc3)nn2)C[C@@H]1c1ccc(C)cc1 | inactive
68 | CCc1c(C2CC2)ncn1Cc1cccc(-c2ccccc2)c1 | inactive
69 | FC(F)(F)c1nc2ccccc2n1CCNc1nc(CN2CCCCC2)cs1 | inactive

Row | SMILES | outcome
70 | CN(C)c1cccc(C(=O)Nc2cc(C(F)(F)F)ccc2-n2cnc3ccccc32)c1 | inactive
71 | O=S1(=O)N[C@@H](Cc2ccccc2)COc2cc(N3CCOCC3)ccc21 | inactive
72 | O=C(Cc1cccnc1)N[C@H]1CC[C@@H](CCn2cc(Cc3ccccc3)nn2)O[C@H]1CO | inactive
73 | COc1ccc(NC(=O)N[C@@H]2CC[C@@H](CCNS(=O)(=O)c3cccc(Cl)c3)O[C@@H]2CO)cc1 | inactive
74 | c1ccc(-c2cn(C[C@H]3CC[C@@H]([C@@H]4CC[C@H](Cn5cc(-c6ccccc6)nn5)O4)O3)nn2)cc1 | inactive
75 | COc1ccc(S(=O)(=O)N[C@H]2CC[C@@H](CCNC(=O)CN3CCOCC3)O[C@H]2CO)cc1 | inactive
76 | CCCCN(C(=O)c1ccc2c(c1)NC(=O)CS2)c1ccccc1 | inactive
77 | O=C(OCc1ccccc1)N1CCCC2CC1c1ccccc12 (stereo unspecified) | inactive
78 | CSCCC(NS(=O)(=O)c1cccs1)C(=O)NCc1ccccc1 (stereo unspecified) | inactive
79 | COc1ccc(C)cc1NC(=O)C(c1ccccc1)N1CCN(CC(=O)N2CCOCC2)CC1 (stereo unspecified) | inactive
80 | COc1ccc2c3c(n(C)c2c1)[C@H](CO)N(Cc1ccccc1F)CC31CCN(C(C)=O)CC1 | inactive
81 | CN1C(C(=O)NCc2ccc(OC(F)(F)F)cc2)CC2Cn3c(nc4ccccc43)C21 (stereo unspecified) | inactive
82 | COCCNC(=O)CCC1CCN(Cc2ccc(-c3ccccc3)cc2)CC1 | inactive
83 | COc1cccc(CC(=O)OCC(=O)Nc2nnc(-c3ccccc3)o2)c1 | inactive
84 | COc1ccc(C(CNC(=O)CCNC(=O)c2ccc(Br)cc2)N2CCOCC2)cc1 (stereo unspecified) | inactive
85 | COc1ccc(C(CNS(=O)(=O)c2ccc(NC(C)=O)c(OC)c2)N2CCCC2)cc1 (stereo unspecified) | inactive
86 | CCCCN1C(N)=NC[C@@H]1C(C)O (stereo partly specified) | inactive
87 | O=C(COc1ccccc1)NCC(=O)N/N=C/c1ccc(Br)cc1 | inactive
88 | O=C(CCn1cncn1)N1CCCC(N2CCN(c3ccc(F)cc3)CC2)C1 (stereo unspecified) | inactive
89 | CCN(CC)CC(=O)N1CCCC(N2CCN(c3cccc(C(F)(F)F)c3)CC2)C1 (stereo unspecified) | inactive
90 | O=C(c1cc(C2CC2)on1)N1CCCC(N2CCN(c3cccc(C(F)(F)F)c3)CC2)C1 (stereo unspecified) | inactive
91 | C[C@@H]1CCCCO[C@H](CN(C)Cc2ccc(Cl)c(Cl)c2)[C@H](C)CN([C@@H](C)CO)C(=O)c2cc(NC(=O)c3ccccc3)ccc2O1 | inactive
